Results from the OligoGym collection.

Target: FGA
Assay: pooled miR-30 sensor sort-seq; sequence = guide strand
Conditions: shRNA
Note: reference of the scale not given here.

| Sequence | sensor-assay potency score (higher = more potent) |
| --- | --- |
| TAAAATTCAGTGATCCATCCAT | 0.455 |
| TCAATCAACCCTTTCATCCTGC | 0.452 |
| TATTCTGTTTGTAAAATCTTGA | -0.477 |
| TTCAGTGATCCATCCATTCTTT | -0.0325 |
| TAACTCCATTCTCATCTGCGGC | -1.53 |

Target: FGF1
Assay: as above
Conditions: shRNA

| Sequence | sensor-assay potency score (higher = more potent) |
| --- | --- |
| AACAAGATTGCTTTCTGGCCAT | -0.264 |
| TTTGGTGTCTGTGAGCCGTATA | -0.694 |
| TTAAACTTCTCGGTCAGGGCTG | -0.0976 |
| ATTTGGTGTCTGTGAGCCGTAT | -0.909 |
| TGAATGTGCTGGTCGCTCCTGT | -0.0696 |
| TCATTTGGTGTCTGTGAGCCGT | -0.0568 |
| TTCTTCTCTGCATGCTTCTTGG | -0.847 |
| TTGCTTTCTGGCCATAGTGAGT | -1.34 |
| TTGGGCTTCTTGTAATTCCCTG | -0.211 |
| TATATAGGTGTTGTAATGGTTC | -0.522 |
| TTCTTGGATATATAGGTGTTGT | -1.22 |
| TAATGGTTCTCCTCCAGCCTTT | -0.798 |
| TTCCAGGAACAAACATTCCTCA | -0.434 |
| TGGGCTTCTTGTAATTCCCTGG | -0.134 |
| TTGGATATATAGGTGTTGTAAT | -0.998 |
| TTTCCAGGAACAAACATTCCTC | -0.373 |
| TCTGGCCATAGTGAGTCCGAGG | -1.16 |
| TTCTCTGCATGCTTCTTGGATA | -0.722 |
| TAGTGAGTCCGAGGACCGCGTT | -1.55 |
| TTGCAGCTCCCATTCTTCTTGA | -1.07 |
| TTTGCAGCTCCCATTCTTCTTG | -0.462 |
| TTTCTGGCCATAGTGAGTCCGA | -0.918 |
| AGGCAGATTAAACTTCTCGGTC | -1.58 |
| TAAACTTCTCGGTCAGGGCTGT | 0.184 |

Target: FGF23
Assay: as above
Conditions: shRNA

| Sequence | sensor-assay potency score (higher = more potent) |
| --- | --- |
| TCTGATCTGATCATCAGGGCAC | 0.338 |
| TTGGAACCTGCAGTTCTCCGGG | 0.14 |
| TGGAACCTGCAGTTCTCCGGGT | -0.566 |
| ATCCTCTGATCTGATCATCAGG | -1.39 |
| TAATGGGTCACTGGCCATCGGG | -1.63 |
| TTCTGCTCATCACACCTGTAAT | -1.67 |
| TATCTTCTGCTCATCACACCTG | 0.064 |
| TCCATGCAGAGGTATCTTCTGC | -1.48 |
| TTCTTGTGGATCTGCAGGTGGT | -1.08 |
| TTGCCTCTGAAATCCATGCAGA | -1.09 |
| AATGTTGCCTCTGAAATCCATG | -1.53 |
